According to PubChem BioAssay (NCATS):
Results filed as inconclusive are left out. The source made the active and inactive calls. Calls follow the shape of the dose curve; as a rule, active = well fitted curve in the direction sought with a large enough effect; inconclusive = small, poorly fitted or top-dose-only effect, or another doubt; inactive = no such curve, though single readings can be large; an effect the other way counts as inactive or inconclusive.

Tests used:
[1] = qHTS of pediatric cancer cell lines to identify multiple opportunities for drug repurposing: Primary screen for Rh18 cells (AID 1347102); also: nearly all actives have a fitted effect of over 65% in size; also: potency is read from the fitted curve at half-maximal effect
Method in brief: (§1)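 Viability after 48 h compound treatment at 37C, 500-1,000 cells/well, read as ATP luminescence with CellTiter-Glo. Primary screens used 11-point (MIPE, 0.78 nM-46 µM) or 8-point (NPC, 0.59 nM-46 µM) final concentrations; follow-up screens used 11-point dilutions.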

[2] = qHTS of pediatric cancer cell lines to identify multiple opportunities for drug repurposing: Primary screen for OHS-50 cells (AID 1347103); also: nearly all actives have a fitted effect of over 40% in size; also: potency is read from the fitted curve at half-maximal effect
Method in brief: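 Cells (500-1,000/well) rested 5 h, then received compounds for 48 h; metabolically active cells were measured by CellTiter-Glo luminescence. Final concentrations spanned up to 46 µM (MIPE, 11-point) or 0.59 nM-46 µM (NPC, 8-point) in primary screens, 11-point in follow-ups.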

[3] = qHTS of pediatric cancer cell lines to identify multiple opportunities for drug repurposing: Primary screen for control Hh wild type fibroblast cells (AID 1347106); also: nearly all actives have a fitted effect of over 55% in size; also: potency is read from the fitted curve at half-maximal effect;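 as to activity change, negative = cytotoxic: a drop in luminescence marks cytotoxicity and a rise apparent proliferation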
Method in brief: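 Cells (500-1,000/well) in growth media were settled 5 h at 37 degrees C, then given compounds for 48 h. Viability was read as CellTiter-Glo luminescence. Primary runs used MIPE at 11 points (0.78 nM-46 µM) and NPC at 8 points (0.59 nM-46 µM); follow-ups used 11 points.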

[4] = qHTS of pediatric cancer cell lines to identify multiple opportunities for drug repurposing: Primary screen for MG 63 (6-TG R) cells (AID 1347105); also: nearly all actives have a fitted effect of over 50% in size; also: potency is read from the fitted curve at half-maximal effect
Method in brief: (§2)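 Luminescence from CellTiter-Glo served as readout of metabolically active cells after 48 h compound exposure. Titrations: MIPE 11-point, from 0.78 nM; NPC 8-point, from 0.59 nM (final). Concentration-response curves came straight from the primary screen.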

[5] = qHTS of pediatric cancer cell lines to identify multiple opportunities for drug repurposing: Primary screen for Rh30 cells (AID 1347107); also: nearly all actives have a fitted effect of over 75% in size; also: potency is read from the fitted curve at half-maximal effect
Method in brief: as §1

[6] = qHTS of pediatric cancer cell lines to identify multiple opportunities for drug repurposing: Primary screen for Rh41 cells (AID 1347108); also: nearly all actives have a fitted effect of over 70% in size; also: potency is read from the fitted curve at half-maximal effect;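 as to activity change, negative = cytotoxic: luminescence drop marks cytotoxic hits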
Method in brief: as §2

[7] = qHTS of pediatric cancer cell lines to identify multiple opportunities for drug repurposing: Confirmatory screen for NB1643 cells (AID 1347109); also: potency is read from the fitted curve at half-maximal effect; nearly all actives have a fitted effect of over 45% in size
Method in brief: as §1

[8] = qHTS of pediatric cancer cell lines to identify multiple opportunities for drug repurposing: Confirmatory screen for A673 cells (AID 1347110); also: potency is read from the fitted curve at half-maximal effect; nearly all actives have a fitted effect of over 65% in size
Method in brief: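 Concentration-response curves came straight from titrations: 11 points (0.78 nM to 46 µM) for MIPE and several concentrations (0.59 nM to 46 µM) for NPC in primary, 11 points in follow-up. Readout: ATP luminescence at 48 h.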

[9] = qHTS of pediatric cancer cell lines to identify multiple opportunities for drug repurposing: Confirmatory screen for SK-N-MC cells (AID 1347111);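 also: potency is read from the fitted curve at half-maximal effect; cells exposed to compound for 48 h before the readout; nearly all actives have a fitted effect of over 70% in size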
Method in brief: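 SK-N-MC cells at 500-1,000 cells/well in growth media were pre-incubated 5 h, then exposed to compounds at 11-point dilutions for 48 h at 37 degrees C, 5% CO2. Viability was read as CellTiter-Glo luminescence.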

[10] = qHTS of pediatric cancer cell lines to identify multiple opportunities for drug repurposing: Confirmatory screen for BT-12 cells (AID 1347112); also: potency is read from the fitted curve at half-maximal effect; nearly all actives have a fitted effect of over 55% in size
Method in brief: as §1

[11] = qHTS of pediatric cancer cell lines to identify multiple opportunities for drug repurposing: Confirmatory screen for LAN-5 cells (AID 1347113); also: nearly all actives have a fitted effect of over 65% in size; also: potency is read from the fitted curve at half-maximal effect
Method in brief: as §1

[12] = qHTS of pediatric cancer cell lines to identify multiple opportunities for drug repurposing: Confirmatory screen for DAOY cells (AID 1347114); also: potency is read from the fitted curve at half-maximal effect; nearly all actives have a fitted effect of over 65% in size
Method in brief: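 Viability measured as metabolically active cells via CellTiter-Glo luminescence following 48 hours of compound exposure, 11-point dilutions in confirmatory testing. 500-1,000 cells/well plated 5 hours before dosing; controls were DMSO and 2.3 µM bortezomib.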

[13] = qHTS of pediatric cancer cell lines to identify multiple opportunities for drug repurposing: Confirmatory screen for NB-EBc1 cells (AID 1347115); also: potency is read from the fitted curve at half-maximal effect; nearly all actives have a fitted effect of over 45% in size
Method in brief: as §1

[14] = qHTS of pediatric cancer cell lines to identify multiple opportunities for drug repurposing: Confirmatory screen for BT-37 cells (AID 1347117); settings: BT-37 pediatric cancer cells, viability; activity change, negative = cytotoxic: at 45.9 µM (top of the series); also: potency is read from the fitted curve at half-maximal effect; nearly all actives have a fitted effect of over 55% in size
Method in brief: as §1

[15] = qHTS of pediatric cancer cell lines to identify multiple opportunities for drug repurposing: Confirmatory screen for TC32 cells (AID 1347118)
Method in brief: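 TC32 cells, 500-1,000/well in growth medium, compound-treated 48 h at 37 °C; viability from CellTiter-Glo luminescence. Primary screen: MIPE 11-point (0.78 nM–46 µM final), NPC 8-point (0.59 nM–46 µM final); confirmatory at 11-point dilutions.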

[16] = qHTS of pediatric cancer cell lines to identify multiple opportunities for drug repurposing: Confirmatory screen for MG 63 (6-TG R) cells (AID 1347119); also: potency is read from the fitted curve at half-maximal effect; nearly all actives have a fitted effect of over 55% in size
Method in brief: as §1

[17] = qHTS of pediatric cancer cell lines to identify multiple opportunities for drug repurposing: Confirmatory screen for control Hh wild type fibroblast cells (AID 1347121); also: nearly all actives have a fitted effect of over 70% in size
Method in brief: as §1

[18] = qHTS of pediatric cancer cell lines to identify multiple opportunities for drug repurposing: Confirmatory screen for U-2 OS cells (AID 1347122)
Method in brief: as §1

Measured: Potency

CC(C)c1cc(C(C)C)c(CC(=O)NS(=O)(=O)Oc2c(C(C)C)cccc2C(C)C)c(C(C)C)c1
active: [2] 27300 nM
inactive: [1] | [3]

C[C@@]12C[C@@]3(O)O[C@@H](O1)[C@]1(COC(=O)c4ccccc4)[C@@H]3C[C@@]12O[C@@H]1O[C@H](CO)[C@@H](O)[C@H](O)[C@@H]1O
inactive: [1] | [2] | [4] | [5] | [6]

O=C(O)C=Cc1ccc(Cn2ccnc2)cc1
inactive: [1] | [2] | [4] | [3] | [5] | [6]

OC[C@H]1OC(O)C[C@@H](O)[C@H]1O (stereo partly drawn)
inactive: [1] | [2] | [4] | [3] | [5] | [6]

C=CC1=C(C(=O)O)N2C(=O)[C@@H](NC(=O)C(=NO)c3csc(N)n3)[C@H]2SC1
inactive: [1] | [2] | [4] | [3] | [5] | [6]

CC(=O)OCC(=O)[C@@]12N=C(C)O[C@H]1C[C@H]1[C@@H]3CCC4=CC(=O)C=C[C@]4(C)[C@@H]3[C@@H](O)C[C@@]12C
inactive: [1] | [2] | [4] | [5] | [6]

COc1ccc(S(=O)(=O)Nc2cccnc2Nc2ccc(O)cc2)cc1
active: [2] 306 nM | [6] 187 nM | [7] 522 nM | [8] 928 nM | [9] 2610 nM | [10] 3290 nM | [11] 1650 nM | [12] 369 nM | [13] 2330 nM | [14] 1310 nM | [15] 737 nM | [16] 465 nM | [18] 827 nM
inactive: [1] | [5] | [17]

CCC[C@H]1C[C@H](C(=O)N[C@@H]([C@@H]2O[C@@H](SC)[C@@H](O)[C@@H](O)[C@@H]2O)[C@H](C)Cl)N(C)C1
inactive: [1] | [2] | [4] | [3] | [5] | [6]

CCN(CC)CCCCNc1ncc2c(n1)N(C)C(=O)N(c1c(Cl)c(OC)cc(OC)c1Cl)C2
active: [1] 11800 nM | [2] 19300 nM | [6] 18700 nM
inactive: [4]

COC[C@H](NC(=O)c1cnc(C)s1)C(=O)N[C@@H](COC)C(=O)N[C@@H](Cc1ccccc1)C(=O)[C@@]1(C)CO1
inactive: [17]
active: [1] 187 nM | [2] 193 nM | [4] 235 nM | [3] 935 nM | [5] 1660 nM | [6] 296 nM | [8] 165 nM | [9] 36.9 nM | [10] 414 nM | [11] 329 nM | [12] 104 nM | [13] 208 nM | [14] 165 nM | [15] 165 nM | [16] 92.8 nM | [18] 329 nM

COc1cc([C@@H]2c3cc4c(cc3[C@H](O)[C@H]3COC(=O)[C@@H]23)OCO4)cc(OC)c1OC
inactive: [1] | [5] | [17]
active: [2] 172 nM | [8] 928 nM | [9] 585 nM | [10] 1040 nM | [11] 1040 nM | [12] 414 nM | [13] 3290 nM | [14] 1170 nM | [16] 737 nM | [18] 1850 nM

C[C@H](NC(=O)[C@@H](O)c1cc(F)cc(F)c1)C(=O)N[C@@H]1C(=O)N(C)c2ccccc2-c2ccccc21
inactive: [1] | [2] | [3]

C[C@H]1O[C@H](O[C@H]2[C@H](O)[C@@H](O)[C@@H](O[C@H]3[C@H](O)[C@@H](O)C(O)O[C@H]3CO)O[C@H]2CO)[C@H](O)[C@@H](O)[C@H]1N[C@H]1C=C(CO)[C@@H](O)[C@H](O)[C@@H]1O (stereo partly drawn)
inactive: [1] | [4] | [3] | [5] | [6]
active: [2] 2170 nM

CC(=O)O[C@@]12CO[C@H]1C[C@H](O)[C@@]1(C)C(=O)[C@H](O)C3=C(C)[C@@H](OC(=O)C(O)[C@@H](NC(=O)OC(C)(C)C)c4ccccc4)C[C@@](O)([C@@H](OC(=O)c4ccccc4)[C@@H]21)C3(C)C (stereo partly drawn)
active: [2] 1 nM | [8] 5.2 nM | [9] 6.6 nM | [16] 7.4 nM
inactive: [1] | [4] | [3] | [11] | [17]

O=C(C[C@@H]1CC=CCCC(=O)O[C@H](c2ccccc2)CNC1=O)NCc1ccc(Cl)cc1
inactive: [1] | [2] | [4] | [3] | [5] | [6]

CN(C)CC[C@H](c1ccc(Cl)cc1)c1ccccn1
inactive: [1] | [2] | [4] | [3] | [5]

COc1cc(C)c(C=CC(C)=CC=CC(C)=CC(=O)O)c(C)c1C
inactive: [1] | [5]
active: [2] 1720 nM

CC[C@@]1([C@@H]2O[C@@H]([C@H]3O[C@@](O)(CO)[C@H](C)C[C@H]3C)C[C@H]2C)CC[C@H]([C@]2(C)CC[C@]3(C[C@H](O)[C@@H](C)[C@@H]([C@@H](C)[C@@H](OC)[C@H](C)C(=O)O)O3)O2)O1
inactive: [1] | [6]
active: [2] 188 nM | [7] 362 nM | [8] 1020 nM | [9] 229 nM | [10] 1150 nM | [11] 362 nM | [12] 3230 nM | [13] 1620 nM | [14] 204 nM | [15] 288 nM | [16] 512 nM

O=C1c2cccc(O)c2C(=O)c2c(O)cc(CO)cc21
inactive: [1] | [2] | [4] | [3] | [5] | [6]
